Results from PubChem BioAssay AID504326 (The Scripps Research Institute Molecular Screening Center, 2011).
About 990 (0.29%) of roughly 340,000 compounds were called active. No stated cut-off is given here; in the data, active means activation above about 18%; inactive means the rest. The entries come from a sample that favours actives as a whole.

Target: Mu-type opioid receptor (Homo sapiens) + Delta-type opioid receptor (Homo sapiens) (UniProt P35372+P41143)
Assay: inducers of mu-delta opioid receptor heterodimers – cell-based, luminescence, primary screen (AID 504326);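 further: 0% = vehicle-treated cells and 100% = reference agonist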
Conditions: cells, OPRM1-OPRD1 heterodimerization, at 9.3 µM, active compounds read high

Sequence of Mu-type opioid receptor (Homo sapiens) + Delta-type opioid receptor (Homo sapiens) (P35372 whole entry, looked up): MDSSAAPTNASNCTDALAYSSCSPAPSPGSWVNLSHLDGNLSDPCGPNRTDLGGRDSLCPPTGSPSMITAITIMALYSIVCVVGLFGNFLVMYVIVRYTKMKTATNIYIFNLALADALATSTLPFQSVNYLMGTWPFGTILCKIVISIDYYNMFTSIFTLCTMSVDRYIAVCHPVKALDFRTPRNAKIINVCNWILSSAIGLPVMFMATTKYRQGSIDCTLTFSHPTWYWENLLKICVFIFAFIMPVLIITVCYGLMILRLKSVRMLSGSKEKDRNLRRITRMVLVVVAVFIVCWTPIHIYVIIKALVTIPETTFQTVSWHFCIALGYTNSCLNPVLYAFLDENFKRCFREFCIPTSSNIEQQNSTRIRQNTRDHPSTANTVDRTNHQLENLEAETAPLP
Sequence of Mu-type opioid receptor (Homo sapiens) + Delta-type opioid receptor (Homo sapiens) (P41143 whole entry, looked up): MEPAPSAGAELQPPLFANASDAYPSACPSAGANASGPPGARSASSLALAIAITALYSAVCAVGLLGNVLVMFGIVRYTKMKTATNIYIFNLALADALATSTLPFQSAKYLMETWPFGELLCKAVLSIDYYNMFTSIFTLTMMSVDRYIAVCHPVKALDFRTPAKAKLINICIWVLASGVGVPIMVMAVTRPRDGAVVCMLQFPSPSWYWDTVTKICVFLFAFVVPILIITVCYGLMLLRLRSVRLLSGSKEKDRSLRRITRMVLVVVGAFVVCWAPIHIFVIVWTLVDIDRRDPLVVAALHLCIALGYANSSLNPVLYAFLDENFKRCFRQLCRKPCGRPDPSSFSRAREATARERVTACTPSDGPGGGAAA

Compound | activation
CC1(C)C(C=C(Cl)Cl)C1C(=O)N(Cc1ccc(Cl)cc1)C1CCS(=O)(=O)C1 (stereo not given) | 0.69% (inactive)
Cc1ccc(S(=O)(=O)NC(C)C(=O)Nc2ccccc2C(=O)N2CCCC2)cc1 (stereo not given) | 2.72% (inactive)
CN(C)C(CNC(=O)Cc1ccc([N+](=O)[O-])cc1)c1ccccc1 (stereo not given) | 67.1% (active)
CN1CCN(NC(=O)Nc2ccc(Br)cc2)CC1 | -3.59% (inactive)
CCOc1ccc(NC(=O)CCS(=O)(=O)c2cccc3nsnc23)cc1 | -1.59% (inactive)
CC(C)N(Cc1nnc(-c2ccccc2Br)o1)C(=O)c1cc(Cl)nc2ccccc12 | -1.2% (inactive)
CCOc1ccc(OCC)c(-c2c(=O)n(OCc3ccc(Cl)cc3)c3ccccc3[n+]2[O-])c1 | -0.14% (inactive)
COc1ccc(C2Nc3ccccc3C(=O)N2Cc2ccccc2)cc1Cn1nnc2ccccc21 (stereo not given) | 15.1% (inactive)
COc1ccc(C(=O)Nc2cc(C)ccc2NC(=O)COc2ccccc2)cc1 | 0.51% (inactive)
CCOC(=O)c1ccccc1OC(=O)Oc1ccccc1C(=O)OCC | -2.83% (inactive)
CN(C)CCCN(C(=O)c1ccc(S(=O)(=O)N2CCCc3ccccc32)cc1)c1nc2ccc(F)cc2s1 | 268% (active)
CN1C(CC(=O)Nc2ccc(Br)cc2)c2ccccc2CC1(C)C (stereo not given) | 77.8% (active)
C=C(C)COc1ccc(-c2ncncc2-c2ccc(OC)cc2)c(O)c1 | 0.28% (inactive)
CCCC(=O)NC(C)C(c1cccs1)N1CCN(c2ccccc2)CC1 (stereo not given) | 25.9% (active)
CCOc1ccc(Br)cc1S(=O)(=O)Nc1ccc(C(=O)OC(C)C(=O)N(C)c2ccccc2)cc1 (stereo not given) | 2.35% (inactive)
CN(C)c1ccc(/C=C2\NC(=S)N(Cc3ccccc3)C2=O)cc1 | 0.84% (inactive)
Clc1ccc(COn2c(-c3ccc(Cl)cc3Cl)nc3ncccc32)cc1 | 55.9% (active)
COc1ccc(C(CNCC(=O)Nc2ccccc2F)N(C)C)cc1 (stereo not given) | 149% (active)
CC(C)Cc1nnc(NC(=O)CN2C(=O)NC3(CCCCC3)C2=O)s1 | -1.6% (inactive)
O=C1c2cccc3c([N+](=O)[O-])ccc(c23)C(=O)N1CC1CCCO1 (stereo not given) | 2.93% (inactive)

Compound | activation
Nc1ccc(C(=O)Nc2ccccc2N)cc1 | 2.04% (inactive)
Cc1ccc(NC(=O)COc2ccc(/C=C3/NC(=O)NC3=O)cc2)cc1 | 2.37% (inactive)
CC(CNc1ccc([N+](=O)[O-])c2cccnc12)Nc1c([N+](=O)[O-])cc(C(F)(F)F)cc1[N+](=O)[O-] (stereo not given) | 0.2% (inactive)
CN(CC(=O)NCc1cccnc1)S(=O)(=O)c1cc(Cl)ccc1Cl | -3.02% (inactive)
O=C(Cc1ccc(S(=O)(=O)N2CCOCC2)s1)N1CCN(c2ccc(C(F)(F)F)cc2[N+](=O)[O-])CC1 | -0.92% (inactive)
CC(C)CC(=O)N=C1SC2CS(=O)(=O)CC2N1CCc1ccccc1 (stereo not given) | -2.17% (inactive)
Cc1ccc(O)c(NC(=S)NC(=O)COc2ccc(Br)cc2)c1 | 22.7% (active)
CC(=O)N1CCN(C(=O)C2(NC(=O)Nc3ccc(C)cc3)CCCCC2)CC1 | -2.72% (inactive)
CN(C(=O)c1ccc(NC(=O)Cc2cccc(NC(=O)C3CCN(C(=O)c4ccccc4)CC3)c2)cc1)C1CC1 | -0.88% (inactive)
CCC(C(=O)OCC(=O)Nc1ccccc1-c1ccccc1)c1ccccc1 (stereo not given) | 12.4% (inactive)
CC1CCCCC12NC(=O)N(CC(=O)OCC(=O)NCc1ccc(F)cc1)C2=O (stereo not given) | -0.67% (inactive)
CCOC(=O)CC(NC(=O)C1c2ccccc2Oc2ccccc21)c1ccc(C)cc1 (stereo not given) | -2.87% (inactive)
O=C(NCCc1ccccc1)c1c[nH]c2ccc(F)cc2c1=O | -1.1% (inactive)
Cc1ccc(NC(=O)c2oc(=O)c3ccccc3c2-c2ccccc2)c(C)c1 | -0.43% (inactive)
Cc1ccc(CCN2CC(C(=O)NCCc3ccccc3)CC2=O)cc1 (stereo not given) | -2.88% (inactive)
O=C(NC1CCC(O)CC1)c1ccc(S(=O)(=O)NCc2ccco2)cc1 (stereo not given) | -2.16% (inactive)
O=C(NCc1ccc(Cl)c(Cl)c1)c1cccnc1 | 0.81% (inactive)
Cc1cccc(N2CCN(C(=O)c3ccccc3NC(=O)C3CCCCC3C(=O)O)CC2)c1 (stereo not given) | -1.68% (inactive)
COc1ccc(/C=C2/S/C(=N/N=C3\CC4CCC3(C)C4(C)C)NC2=O)cc1 (stereo not given) | 0.11% (inactive)
O=C(CSc1nnc(CN2CCCC2)n1-c1ccc(F)cc1)c1ccc2c(c1)OCO2 | -2.96% (inactive)

Compound | activation
COCCCNc1nc2c(-c3cccc(C)c3)nnn2c2ccc(Cl)cc12 | 41.8% (active)
COc1cc(/C=N/NC(=O)Nc2ccccc2)ccc1OCCOc1ccccc1C | 28% (active)
O=C(NCc1cn2ccsc2n1)Nc1ccc(Cl)cc1 | 30.4% (active)
CSc1sc(C)cc1C1C(C#N)=C(N)N(c2cccnc2)C2=C1C(=O)CCC2 (stereo not given) | -1.23% (inactive)
CCc1ccc(NC(=O)CS(=O)CC(=O)N2CCN(c3ccccc3F)CC2)cc1 (stereo not given) | -0.39% (inactive)
COCCOC1CCN(C(=O)c2ccc(OC)c(OC3CCN(C(C)C)CC3)c2)CC1 | -3.67% (inactive)
COc1ccc(Cc2nnc(N/N=C/c3ccccc3O)[nH]c2=O)cc1OC | -0.28% (inactive)
COc1ccc(CCNC(=O)CN(c2ccccc2)S(C)(=O)=O)cc1OC | 0.27% (inactive)
O=C(CC(NC(=O)c1ccccc1)c1ccccc1)Nc1ccc(F)c(F)c1 (stereo not given) | 1.24% (inactive)
CN(C)C(CNC(=O)c1ccc(S(=O)(=O)NCc2ccco2)cc1)c1ccccc1 (stereo not given) | 20.7% (active)
Cc1cccc(OCC(=O)Nc2ccccc2F)c1 | -3.72% (inactive)
CCNC(=S)N1CCN(c2ncccn2)CC1 | -2.13% (inactive)
Cc1ccc(S(=O)(=O)N(Cc2cccc([N+](=O)[O-])c2)C(=O)N2CCN(C)CC2)cc1 | 2.18% (inactive)
COc1cccc(NC(C)=[N+](C)CCNS(=O)(=O)c2ccc(Cl)cc2)c1 | -2.81% (inactive)
COc1cc(/C=N/NC(=O)c2ccoc2C)ccc1OCCN1CCCCC1 | -0.79% (inactive)
Cc1ccc(C)c(N(CC(=O)NCc2ccco2)C(=O)CCC(=O)Nc2ccccn2)c1 | -3.72% (inactive)
Cc1ccc2nc(-c3ccncc3)cc(C(=O)Nc3ccc(OC(F)F)cc3)c2c1 | 8.59% (inactive)
Cc1ccc(-n2c(SCC(=O)NCCC3=CCCCC3)nc3n[nH]c(C)c3c2=N)cc1Cl | 27.3% (active)
Oc1cccc2ccc(/C=C/c3ccc(Br)s3)nc12 | 1.72% (inactive)
CCN(CC)C(=O)CC1(c2ccccc2OC)CCOC(C(C)C)C1 (stereo not given) | -2.63% (inactive)
